Bioassay records as filed in PubChem BioAssay.
PD-1 reverse act: activators reversing PD-1 mediated T-cell inhibition; primary human CD4 T cells, PD-L1 beads, CellTiter-Glo 96 h; activation, % (test concentration not listed); 29,000 tested, under 10 active; call rule not given here;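 note: 0% = median vehicle wells and 100% = positive control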
Shh pathway inh: Sonic Hedgehog pathway inhibition; Shh-LIGHT2 Gli-luciferase reporter, 30 h; inhibition, % (concentration not given with the values); 22,000 tested, 2.1% active;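 active = mean inhibition across valid replicates above about 65%, limit read from the data; inconclusive = mean under the limit, yet half or more replicates past it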;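 note: pathway switched on by Shh-conditioned medium diluted 1 in 25 in low serum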
NOMO-1 viab: STK33 inhibitor candidate reducing NOMO-1 cell viability; NOMO-1 AML viability, CellTiter-Glo luminescence, 72 h; inhibition, % (no concentration beside the values); 37,000 tested, 7.5% active; in the data active = inhibition above about 80%; inconclusive = no clear call, values can overlap the other calls
Numbers without * were called inactive; ? = inconclusive; . = no result shown. Hits are enriched below; roughly 7.7% of the tested compounds scored in any of these assays.

SMILES	PD-1 reverse act	Shh pathway inh	NOMO-1 viab
CC(=O)c1cccc(NC(=O)c2ccsc2NC(=O)COc2ccccc2)c1	-1	.	18
C[C@@H]1CN([C@H](C)CO)C(=O)Cc2cc(NC(=O)Nc3ccc(C(F)(F)F)cc3)ccc2O[C@H]1CN(C)C(=O)Nc1ccc(C(F)(F)F)cc1	-3	-8	49
S=C(CC(=S)N1CCOCC1)N1CCOCC1	1	4	86*
CC1=NNC(=O)C1Oc1ccc(Cl)cc1Cl (configuration not stated)	0	3	12
COc1ccc(NC(=O)Nc2ccc3c(c2)C(=O)N([C@H](C)CO)C[C@H](C)[C@H](CN(C)Cc2ccc(Cl)c(Cl)c2)O3)cc1	-1	7	109*
CSc1c(CC(=O)NN)n(C)c2ccccc12	0	-27	-20
C[C@H]1CN([C@@H](C)CO)C(=O)c2cc(NC(=O)Cc3cn(C)c4ccccc34)ccc2O[C@H]1CN(C)Cc1ccccc1	0	.	84*
O=C(Cc1ccccc1[N+](=O)[O-])Nc1cc(Cl)ccc1Oc1ccccc1	-4	.	39
C[C@@H]1CN([C@H](C)CO)C(=O)c2cc(NS(=O)(=O)c3ccc(F)cc3)ccc2O[C@@H]1CN(C)Cc1ccccc1	0	6	-11
O/N=C/c1c(F)cccc1F	2	-20	-18
C/C(=C/CO)CC[C@@H]1[C@@](C)(O)CCC2C(C)(C)CCC[C@]21C (some centres not stated)	-3	-37	101*
CCOC(=O)c1ccc(NC(=O)C2C3CCC(C3=C(C)C)C2C(=O)O)cc1 (configuration not stated)	0	.	14
Cc1ccc(C(=O)CC2(O)C(=O)N(Cc3cccc4ccccc34)c3ccccc32)o1 (configuration not stated)	.	.	36
C[C@H]1CN([C@@H](C)CO)C(=O)Cc2cc(NC(=O)CCCN(C)C)ccc2O[C@H]1CN(C)Cc1ccc(Oc2ccccc2)cc1	.	-9	-15
COc1ccc(S(=O)(=O)Nc2ccc3c(c2)CC(=O)N([C@@H](C)CO)C[C@H](C)[C@H](CN(C)Cc2ccc(Cl)c(Cl)c2)O3)cc1	1	39	105*
C[C@@H]1CN([C@H](C)CO)C(=O)c2cccc(NC(=O)Nc3ccc(C(F)(F)F)cc3)c2O[C@@H]1CN(C)Cc1ccccc1	-6	35	75
O=C(CC1(O)C(=O)N(Cc2ccc(Cl)cc2)c2ccc(Cl)cc21)c1ccc2c(c1)OCCO2 (configuration not stated)	-2	.	129*
C/C(=C\c1ccc(C(=O)O)cc1)c1ccc2c(c1)C(C)(C)CCC2(C)C	6	66*	68
Cc1ccc(S(=O)(=O)N[C@@H](Cc2ccccc2)C(=O)CCl)cc1	.	95*	120*
CSc1ccccc1NC(=O)CSc1nnnn1-c1ccccc1F	0	.	3
C[C@H](CO)N1C[C@H](C)[C@@H](CN(C)S(=O)(=O)c2ccc(F)cc2)Oc2c(NC(=O)NC3CCCCC3)cccc2C1=O	-3	-145	9
O=C(Oc1c(CN2CCOCC2)cc(Cl)c2cccnc12)c1ccc(F)cc1	.	.	109*
C[C@@H]1CN([C@H](C)CO)C(=O)c2cc(NC(=O)Cc3cn(C)c4ccccc34)ccc2O[C@H]1CN(C)Cc1ccc2c(c1)OCO2	1	.	24
COC(=O)c1ccc(Cl)c(NC(=O)CN(c2cccc(F)c2)S(C)(=O)=O)c1	-1	.	?
Cc1ccc([N+](=O)[O-])cc1NC(=O)CN(c1ccc(I)cc1)S(C)(=O)=O	0	.	28
SMILES	PD-1 reverse act	Shh pathway inh	NOMO-1 viab
CS(=O)(=O)N(CC(=O)Nc1ccc(Oc2ccccc2)cc1)c1ccc2c(c1)OCCO2	.	.	29
CCOC(=O)c1cc(C)nc(Sc2ccccc2NC(=O)c2cccc(C(F)(F)F)c2)c1C#N	-1	1	114*
CCOC(=O)CC(Sc1ccccc1N)c1cc(OC)c(OC)c(OC)c1 (configuration not stated)	-1	9	-13
C[C@@H]1CN([C@@H](C)CO)C(=O)c2cccc(NS(=O)(=O)c3ccc(Cl)cc3)c2O[C@@H]1CN(C)Cc1ccc(Oc2ccccc2)cc1	-2	11	88*
C[C@@H]1CN([C@H](C)CO)C(=O)c2cccc(NC(=O)C3CCCCC3)c2O[C@@H]1CN(C)Cc1ccc(C(=O)O)cc1	0	-25	-21
C[C@@H]1C[C@@H](O)C2[C@@](C)(CO)CCC[C@]2(C)[C@@]1(O)CCc1ccoc1 (some centres not stated)	0	-3	26
N#CN=C(N)c1sc2nc3c(cc2c1N)CCCCC3	1	-148	63
O=C(COc1ccc(Cl)cc1)Nc1ccc(O)c(-c2nc3ccccc3o2)c1	.	.	98*
Cc1cc(OCC(=O)Nc2ccccc2C(=O)O)cc(C)c1Cl	.	.	-9
CC(C)(C)C(=O)CSc1ncnc2sc3c(c12)CCCC3	-2	.	20
Cc1ccc(S(=O)(=O)N(C)C[C@@H]2Oc3ccc(NC(=O)Nc4ccc(C(F)(F)F)cc4)cc3CC(=O)N([C@H](C)CO)C[C@H]2C)cc1	2	.	66
C[C@H]1CN([C@@H](C)CO)C(=O)c2cccc(NC(=O)Nc3ccc(F)cc3)c2O[C@@H]1CN(C)S(=O)(=O)c1ccc(Cl)cc1	.	18	11
CC1(C)CCC(C)(C)c2cc(C(=O)Nc3ccc(C(=O)O)cc3)ccc21	.	?	47
O=C(C(C(=O)N1CCCCC1)C12CC3CC(CC(C3)C1)C2)N1CCCCC1	2	.	14
C[C@H]1CN([C@@H](C)CO)C(=O)c2cccc(NC(=O)Nc3ccc(C(F)(F)F)cc3)c2O[C@@H]1CN(C)Cc1ccc(Cl)c(Cl)c1	-5	-14	107*
C[C@H]1CN([C@@H](C)CO)C(=O)Cc2cc(NS(=O)(=O)c3ccc(Cl)cc3)ccc2O[C@H]1CN(C)Cc1ccc(-c2ccccc2)cc1	3	32	111*
CCOC(=O)c1nnn2c1nc(Sc1nnc(-c3ccncc3)n1C)c1ccccc12	-5	-13	117*
Cc1ccc(NC(=O)CSc2nc(-c3ccccc3)c(-c3ccccc3)[nH]2)c(C)c1	.	.	2
C[C@@H]1CN([C@H](C)CO)C(=O)c2cc(NC(=O)Nc3cccc4ccccc34)ccc2O[C@H]1CN(C)Cc1ccc(Cl)c(Cl)c1	-3	.	112*
Cc1cc(C(=O)Nc2cccc3c2O[C@H](CN(C)Cc2ccc(-c4ccccc4)cc2)[C@@H](C)CN([C@H](C)CO)C3=O)n(C)n1	-1	40	89*
O=C(COc1ccccc1C(=O)O)Nc1ccccc1	3	.	17
O=C(NCCCN1CCOCC1)c1cccc([N+](=O)[O-])c1	.	.	11
O=C(CSc1nc2ccc(NC(=O)c3ccccc3Br)cc2s1)Nc1ccccc1	.	.	20
